# Assay results as given in article PMC5540273 (PLoS ONE, 2017).
# Like-named read-outs stand apart in the source and are kept apart here.
# How the values were obtained:
# [1] = test system: CAMKK1; settings: concentration: 1 μM, replicates: in singlicate; n = 1
# [2] = test system: CAMKK2; settings: concentration: 1 μM, replicates: in singlicate; n = 1
# [3] = test system: CASK; settings: concentration: 1 μM, replicates: in singlicate; n = 1
# [4] = test system: T1, CDC2L1; settings: concentration: 1 μM, replicates: in singlicate; n = 1
# T1 construct: gene CDK11B
# [5] = test system: CDC2L2; settings: concentration: 1 μM, replicates: in singlicate; n = 1
# [6] = test system: T2, CDC2L5; settings: n = 1
# T2 construct: gene CDK13
# [7] = test system: T3, CDK11; settings: concentration: 1 μM, replicates: in singlicate; n = 1
# T3 construct: gene CDK19
# [8] = test system: CDK2; settings: concentration: 1 μM, replicates: in singlicate; n = 1
# [9] = test system: CDK3; settings: concentration: 1 μM, replicates: in singlicate; n = 1
# [10] = test system: CDK4-cyclinD1; settings: n = 1
# [11] = test system: CDK4-cyclinD3; settings: n = 1
# [12] = test system: CDK4; settings: n = 1
# [13] = test system: CDK5; settings: concentration: 1 μM, replicates: in singlicate; n = 1
# [14] = test system: CDK7; settings: concentration: 1 μM, replicates: in singlicate; n = 1
# [15] = test system: CDK8; settings: concentration: 1 μM, replicates: in singlicate; n = 1
# [16] = test system: CDK9; settings: concentration: 1 μM, replicates: in singlicate; n = 1
# [17] = test system: CDKL1; settings: concentration: 1 μM, replicates: in singlicate; n = 1
# [18] = test system: CDKL2; settings: concentration: 1 μM, replicates: in singlicate; n = 1
# [19] = test system: CDKL3; settings: concentration: 1 μM, replicates: in singlicate; n = 1
# [20] = test system: CDKL5; settings: concentration: 1 μM, replicates: in singlicate; n = 1
# [21] = concentration: 1 μM, replicates: in singlicate
# 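Note: KINOMEscan kinase panel screen.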
smiles,measurement,setting,value
NS(=O)(=O)c1cccc(-c2ccc3nccc(-c4cccc(S(N)(=O)=O)c4)c3c2)c1 [GW867253],%Inh,[1],13%
same,%Inh,[2],19%
same,%Inh,[3],30%
same,%Inh,[4],0%
same,%Inh,[5],0%
same,%Inh,[6]; [21],0%
same,%Inh,[7],13%
same,%Inh,[8],0%
same,%Inh,[9],22%
same,%Inh,[10]; [21],0%
same,%Inh,[11]; [21],0%
same,%Inh,[12]; [21],19%
same,%Inh,[13],0%
same,%Inh,[14],4%
same,%Inh,[15],36%
same,%Inh,[16],0%
same,%Inh,[17],27%
same,%Inh,[18],16%
same,%Inh,[19],20%
same,%Inh,[20],5%
c1ccc(-c2n[nH]cc2-c2ccnc3ccccc23)nc1 [GW271431],%Inh,[1],17%
same,%Inh,[2],30%
same,%Inh,[3],0%
same,%Inh,[4],0%
same,%Inh,[5],24%
same,%Inh,[6]; [21],0%
same,%Inh,[7],34%
same,%Inh,[8],0%
same,%Inh,[9],0%
same,%Inh,[10]; [21],0%
same,%Inh,[11]; [21],0%
same,%Inh,[12]; [21],0%
same,%Inh,[13],0%
same,%Inh,[14],0%
same,%Inh,[15],5%
same,%Inh,[16],0%
same,%Inh,[17],7%
same,%Inh,[18],5%
same,%Inh,[19],0%
same,%Inh,[20],6%
Cn1cc(-c2ccc3c(c2)CCN3C(=O)Cc2ccccc2Cl)c2c(N)ncnc21 [GSK2608885],%Inh,[1],25%
same,%Inh,[2],28%
same,%Inh,[3],0%
same,%Inh,[4],0%
same,%Inh,[5],14%
same,%Inh,[6]; [21],0%
same,%Inh,[7],0%
same,%Inh,[8],0%
same,%Inh,[9],0%
same,%Inh,[10]; [21],0%
same,%Inh,[11]; [21],0%
same,%Inh,[12]; [21],22%
same,%Inh,[13],0%
same,%Inh,[14],1%
same,%Inh,[15],7%
same,%Inh,[16],0%
same,%Inh,[17],0%
same,%Inh,[18],17%
same,%Inh,[19],0%
same,%Inh,[20],10%
CN1c2ccc(NCc3ccc(F)cc3)cc2-c2c(cnn2C)S1(=O)=O,%Inh,[1],0%
same,%Inh,[2],0%
same,%Inh,[3],26%
same,%Inh,[4],0%
same,%Inh,[5],0%
same,%Inh,[6]; [21],27%
same,%Inh,[7],0%
same,%Inh,[8],25%
same,%Inh,[9],0%
same,%Inh,[10]; [21],21%
same,%Inh,[11]; [21],0%
same,%Inh,[12]; [21],0%
same,%Inh,[13],6%
same,%Inh,[14],0%
same,%Inh,[15],62%
same,%Inh,[16],15%
same,%Inh,[17],20%
same,%Inh,[18],19%
same,%Inh,[19],0%
same,%Inh,[20],0%
O=c1cc(N2CCOCC2)nc2n(Cc3cccc(F)c3)ccn12 [GSK2297430],%Inh,[1],25%
same,%Inh,[2],3%
same,%Inh,[3],0%
same,%Inh,[4],3%
same,%Inh,[5],6%
same,%Inh,[6]; [21],0%
same,%Inh,[7],0%
same,%Inh,[8],7%
same,%Inh,[9],1%
same,%Inh,[10]; [21],0%
same,%Inh,[11]; [21],0%
same,%Inh,[12]; [21],19%
same,%Inh,[13],0%
same,%Inh,[14],0%
same,%Inh,[15],26%
same,%Inh,[16],0%
same,%Inh,[17],0%
same,%Inh,[18],0%
same,%Inh,[19],0%
same,%Inh,[20],0%
COC(=O)Nc1nc2cc(Oc3ccc(NC(=O)Nc4cc(F)ccc4F)cc3)ccc2[nH]1.Cl [GW701424],%Inh,[1],0%
same,%Inh,[2],4%
same,%Inh,[3],0%
same,%Inh,[4],0%
same,%Inh,[5],6%
same,%Inh,[6]; [21],0%
same,%Inh,[7],0%
same,%Inh,[8],0%
same,%Inh,[9],0%
same,%Inh,[10]; [21],20%
same,%Inh,[11]; [21],5%
same,%Inh,[12]; [21],0%
same,%Inh,[13],0%
same,%Inh,[14],37%
same,%Inh,[15],42%
same,%Inh,[16],0%
same,%Inh,[17],0%
same,%Inh,[18],36%
same,%Inh,[19],0%
same,%Inh,[20],0%
NS(=O)(=O)CCc1cccc(Nc2nccc(-c3c(-c4cccc(NC(=O)c5c(F)cccc5F)c4)nn4ccccc34)n2)c1 [GSK336735],%Inh,[1],0%
same,%Inh,[2],8%
same,%Inh,[3],7%
same,%Inh,[4],11%
same,%Inh,[5],35%
same,%Inh,[6]; [21],0%
same,%Inh,[7],14%
same,%Inh,[8],0%
same,%Inh,[9],21%
same,%Inh,[10]; [21],0%
same,%Inh,[11]; [21],0%
same,%Inh,[12]; [21],19%
same,%Inh,[13],0%
same,%Inh,[14],0%
same,%Inh,[15],0%
same,%Inh,[16],0%
same,%Inh,[17],0%
same,%Inh,[18],25%
same,%Inh,[19],0%
same,%Inh,[20],1%
CC(=O)Nc1ccc(COc2ccc(Nc3ccnc4cc(-c5ccccn5)ccc34)cc2)cc1.Cl [GW440148],%Inh,[1],4%
same,%Inh,[2],26%
same,%Inh,[3],1%
same,%Inh,[4],12%
same,%Inh,[5],11%
same,%Inh,[6]; [21],0%
same,%Inh,[7],17%
same,%Inh,[8],1%
same,%Inh,[9],0%
same,%Inh,[10]; [21],0%
same,%Inh,[11]; [21],0%
same,%Inh,[12]; [21],0%
same,%Inh,[13],0%
same,%Inh,[14],0%
same,%Inh,[15],8%
same,%Inh,[16],14%
same,%Inh,[17],7%
same,%Inh,[18],12%
same,%Inh,[19],0%
same,%Inh,[20],0%
Cc1c2ccc(N(C)c3ccnc(Nc4cccc(S(N)(=O)=O)c4)n3)cc2nn1Cc1ccccc1.Cl.Cl [GW787226],%Inh,[1],0%
same,%Inh,[2],0%
same,%Inh,[3],9%
same,%Inh,[4],66%
same,%Inh,[5],76%
same,%Inh,[6]; [21],0%
same,%Inh,[7],9%
same,%Inh,[8],0%
same,%Inh,[9],3%
same,%Inh,[10]; [21],0%
same,%Inh,[11]; [21],0%
same,%Inh,[12]; [21],2%
same,%Inh,[13],0%
same,%Inh,[14],3%
same,%Inh,[15],0%
same,%Inh,[16],3%
same,%Inh,[17],0%
same,%Inh,[18],39%
same,%Inh,[19],10%
same,%Inh,[20],0%
Cc1ccc(NC(=O)c2ccnc(N3CCN(C)CC3)c2)cc1-c1ccc(C(=O)NCC2CC2)cc1 [GW775604],%Inh,[1],0%
same,%Inh,[2],0%
same,%Inh,[3],10%
same,%Inh,[4],0%
same,%Inh,[5],0%
same,%Inh,[6]; [21],0%
same,%Inh,[7],0%
same,%Inh,[8],0%
same,%Inh,[9],34%
same,%Inh,[10]; [21],0%
same,%Inh,[11]; [21],0%
same,%Inh,[12]; [21],2%
same,%Inh,[13],0%
same,%Inh,[14],0%
same,%Inh,[15],0%
same,%Inh,[16],0%
same,%Inh,[17],0%
same,%Inh,[18],0%
same,%Inh,[19],5%
same,%Inh,[20],0%
O=c1cc(N2CCOCC2)nc2n(Cc3cccc(Cl)c3Cl)c(C3CC3)nn12 [GSK2358994],%Inh,[1],3%
same,%Inh,[2],8%
same,%Inh,[3],26%
same,%Inh,[4],0%
same,%Inh,[5],0%
same,%Inh,[6]; 1 µM,0%
same,%Inh,[7],0%
same,%Inh,[8],0%
same,%Inh,[9],5%
same,%Inh,[10]; 1 µM,0%
same,%Inh,[11]; 1 µM,0%
same,%Inh,[12]; 1 µM,0%
same,%Inh,[13],7%
same,%Inh,[14],5%
same,%Inh,[15],0%
same,%Inh,[16],0%
same,%Inh,[17],20%
same,%Inh,[18],0%
same,%Inh,[19],0%
same,%Inh,[20],0%
O=C(NCCCN1CCOCC1)c1cccc(Nc2nccc(Nc3ccc(Oc4ccccc4)cc3)n2)c1 [GW663929],%Inh,[1],0%
same,%Inh,[2],7%
same,%Inh,[3],7%
same,%Inh,[4],10%
same,%Inh,[5],26%
same,%Inh,[6]; [21],0%
same,%Inh,[7],15%
same,%Inh,[8],0%
same,%Inh,[9],0%
same,%Inh,[10]; [21],6%
same,%Inh,[11]; [21],0%
same,%Inh,[12]; [21],16%
same,%Inh,[13],0%
same,%Inh,[14],20%
same,%Inh,[15],34%
same,%Inh,[16],19%
same,%Inh,[17],5%
same,%Inh,[18],28%
same,%Inh,[19],0%
same,%Inh,[20],0%
Cc1cn2c(=O)cc(N3CCOCC3)nc2n1Cc1cccc(Cl)c1Cl [GSK2334006],%Inh,[1],30%
same,%Inh,[2],32%
same,%Inh,[3],20%
same,%Inh,[4],0%
same,%Inh,[5],6%
same,%Inh,[6]; [21],0%
same,%Inh,[7],11%
same,%Inh,[8],17%
same,%Inh,[9],25%
same,%Inh,[10]; [21],0%
same,%Inh,[11]; [21],0%
same,%Inh,[12]; [21],3%
same,%Inh,[13],2%
same,%Inh,[14],0%
same,%Inh,[15],15%
same,%Inh,[16],0%
same,%Inh,[17],0%
same,%Inh,[18],3%
same,%Inh,[19],0%
same,%Inh,[20],2%
COc1ccc(COc2cc(-n3cnc4ccccc43)sc2C(N)=O)cc1 [GSK1024304],%Inh,[1],4%
same,%Inh,[2],13%
same,%Inh,[3],0%
same,%Inh,[4],0%
same,%Inh,[5],0%
same,%Inh,[6]; [21],0%
same,%Inh,[7],22%
same,%Inh,[8],0%
same,%Inh,[9],9%
same,%Inh,[10]; [21],0%
same,%Inh,[11]; [21],0%
same,%Inh,[12]; [21],40%
same,%Inh,[13],0%
same,%Inh,[14],0%
same,%Inh,[15],29%
same,%Inh,[16],0%
same,%Inh,[17],7%
same,%Inh,[18],18%
same,%Inh,[19],0%
same,%Inh,[20],0%
O=C(Nc1cccc(-c2nn3ncccc3c2-c2ccnc(Nc3cccc(C(F)(F)F)c3)n2)c1)c1c(F)cccc1F [GSK299495],%Inh,[1],0%
same,%Inh,[2],8%
same,%Inh,[3],13%
same,%Inh,[4],0%
same,%Inh,[5],19%
same,%Inh,[6]; [21],0%
same,%Inh,[7],15%
same,%Inh,[8],0%
same,%Inh,[9],3%
same,%Inh,[10]; [21],0%
same,%Inh,[11]; [21],9%
same,%Inh,[12]; [21],18%
same,%Inh,[13],0%
same,%Inh,[14],0%
same,%Inh,[15],24%
same,%Inh,[16],0%
same,%Inh,[17],0%
same,%Inh,[18],14%
same,%Inh,[19],0%
same,%Inh,[20],0%
